The sample as a whole holds a higher share of hits than the screen did.
Giardia killer: Giardia lamblia killing. AID 540267. activity change, % at 7.66 µM, hits read low. hit rate 0.15% among 340,000. Giardia lamblia trophozoite viability; in the data active = activity change below about -80%; inconclusive = between about -30% and that limit;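 also: parasites exposed to compound for two days anaerobically before the ATP read; % is scaled to controls: 0 for no effect and ±100 for the full control effect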
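Each well holds 100 Giardia trophozoites and compound. After two days (48 hrs) at 37 deg C in anaerobic conditions, ATP is quantified by luminescence.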
RORg inh: ROR gamma (mouse) transcription inhibition | Drosophila S2 Gal4-RORgamma UAS-luciferase reporter, 20 h | hit rate 5.4% among 310,000 | Potency, µM (doses to about 53.6 µM), inactives show top-dose activity change, negative = inhibition, actives largely listed as inhibitors | AID 2551; also: potency is read from the fitted curve at half-maximal effect; % is scaled to controls: 0 for no effect and ±100 for the full control effect; nearly all actives have a fitted effect of over 60% in size
Target sequence (P51450 whole entry, looked up, the tested form may be a part): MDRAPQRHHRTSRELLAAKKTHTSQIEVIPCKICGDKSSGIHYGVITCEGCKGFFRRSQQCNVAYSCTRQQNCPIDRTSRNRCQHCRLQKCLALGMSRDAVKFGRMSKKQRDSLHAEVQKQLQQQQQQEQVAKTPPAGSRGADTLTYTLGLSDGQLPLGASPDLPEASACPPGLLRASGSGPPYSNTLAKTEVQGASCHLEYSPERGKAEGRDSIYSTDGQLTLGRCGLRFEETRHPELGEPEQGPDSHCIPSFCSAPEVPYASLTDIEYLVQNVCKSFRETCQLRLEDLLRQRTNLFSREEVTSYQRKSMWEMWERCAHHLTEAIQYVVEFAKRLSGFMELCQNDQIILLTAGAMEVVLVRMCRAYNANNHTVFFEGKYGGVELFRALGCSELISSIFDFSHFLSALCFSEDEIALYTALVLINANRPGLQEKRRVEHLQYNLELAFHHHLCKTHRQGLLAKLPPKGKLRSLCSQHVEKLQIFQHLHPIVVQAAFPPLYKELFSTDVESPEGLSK
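Luminescence from a UAS-regulated Photinus luciferase reporter in stably transfected Drosophila Schneider cells is measured; decreased signal marks ROR gamma inhibition. Fusion expression is induced by 700 uM copper sulfate for 20 hr.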
a7 integrin act: activators of alpha7 integrin expression for muscular dystrophy. alpha7betagal myoblasts, beta-gal FDG fluorescence, 48 h. Potency, µM (titrated, usually from 38.3 µM), for inactives: at the top dose activation, usual class: activators. hit rate 0.064% among 350,000;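 also: potency is read from the fitted curve at half-maximal effect; 100% = response of the positive control SU9516; nearly all actives have a fitted effect of over 60% in size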
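Alpha7betagal+/- myoblasts (passage 13) were plated 16-24 hr, then exposed to compounds (1:260 dilution of DMSO stock) for 48 hours at 37C. After MPER lysis, β-galactosidase reporter activity was read as FDG fluorescence (ex 480/em 540) after 30 minutes.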
VP16 counter: Gal4-VP16 reporter inhibition counter-screen; hit rate 3.5% among 310,000; Drosophila S2 Gal4-VP16 UAS-luciferase, luminescence, 20 h; Potency, µM (doses to about 53.6 µM), for inactives: at the highest dose activity, negative = inhibition, usual class: inhibitors;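 also: Gal4-VP16 expression switched on by copper sulfate through the metallothionein promoter; potency is read from the fitted curve at half-maximal effect; % is scaled to controls: 0 for no effect and ±100 for the full control effect; nearly all actives have a fitted effect of over 50% in size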
ERG-DNA inh: inhibitors of human ERG Ets domain-DNA interaction; P11308; fluorescence polarization, His-ERG Ets domain / labelled DNA; Potency, µM (top dose mostly 76.9 µM), inactives show at the top dose FP activity, negative = inhibition, usual class: inhibitors; hit rate 0.028% among 370,000; AID 624246; active = well fitted inhibition curve with a large enough effect in the polarisation, with a control signal flat; inconclusive = small, poorly fitted or top-dose-only effect, or effect the other way, or a change in a side signal; inactive = no such curve, though single readings can be large or run the other way; the % refers to the polarisation;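 also: polarization taken with two DNA probes labelled with fluorescein and Texas red; potency is read from the fitted curve at half-maximal effect; % of control where 0% means no effect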
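His-tagged ERG Ets domain (1 uM in the protein solution; 300mM KCl, 50mM Tris-HCl, 1mM EDTA, 1mM DTT, pH 7.5) received compound, then a probe mix of 5 nM fluorescein-DNA and 100nM Texas-615-DNA. Fluorescence polarization was read for both dyes.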
Numbers without * were called inactive; ? = inconclusive; / = no result given; [ ] = remark or other dose. Unless noted, calls follow the shape of the dose curve; as a rule, active = well fitted curve in the direction sought with a large enough effect; inconclusive = small, poorly fitted or top-dose-only effect, or another doubt; inactive = no such curve, though single readings can be large; an effect the other way counts as inactive or inconclusive.

SMILES	Giardia killer	RORg inh	a7 integrin act	VP16 counter	ERG-DNA inh
CCC(=O)Nc1ccc(/C(C)=N\NC(=O)c2ccc(OC)cc2)cc1	-11	-25%	5%	-8%	-4%
CN1CCN(C(=S)c2cn(Cc3ccc(F)cc3)c3ccccc23)CC1	?	?	-21%	3%	1%
CCn1c(COc2ccc(C)cc2)nc2ccccc21	-2	8.9µM*	22%	?	-14%
Cc1cccc(NC(=S)NCc2ccc(F)cc2)c1	7	?	11%	13µM*	10%
COc1cc(NC(=O)CSc2nc3nc(C)c(Cc4ccccc4Cl)c(C)n3n2)cc(OC)c1	/	/	/	/	-1%
CCOc1ccc(-c2nnc(SCC(=O)NC(C)CC)nc2-c2ccc(OCC)c(OC)c2)cc1OC (centres undefined)	/	/	/	/	11%
CC(=O)N(Cc1ccc(F)cc1)C1=C(NCc2ccccc2)C(=O)c2ccccc2C1=O	34	13µM*	-70%	?	-4%
CCCCn1c(-c2c(Cl)c(C)nn2C)n[nH]c1=S	-5	2.2µM*	19%	-2%	-4%
COCCN1CCN(Cc2nc(C3(c4ccc(C)cc4)CCCC3)no2)CC1	-2	-13%	11%	6%	-2%
CN(CC(=O)Nc1ccc(F)cc1)CC(=O)N1CCCCCC1	-14	/	10%	/	0%
Fc1ccccc1NC(=S)NC1CCCC1	-8	11µM*	-5%	?	-3%
Cc1cc(C(=O)NNC(=S)NCC(C)C)no1	-3	7.9µM*	5%[7.66 µM]	-24%	-3%
Cc1cccc(C)c1NC(=S)N(Cc1ccccc1)Cc1cccnc1	23	?	9%	12%	-22%
CC1=NN(C(N)=S)C(=O)C1N=Nc1ccc([N+](=O)[O-])cc1 (centres undefined)	-13	0.16µM*	-18%	1.3µM*	2%
NS(=O)(=O)Cc1noc2ccccc12	-19	-40%	/	2%	-5%
C=CCc1ccccc1OCC(=O)N/N=C/c1ccc(OC(C)=O)cc1OC(C)=O	4	7.1µM*	0%	?	-6%
COc1ccccc1NC(=S)NCc1ccc(Cl)cc1	-8	11µM*	-19%	8.9µM*	-4%
CCNC(=S)Nc1ccc(N(c2ccccc2)C(C)C)cc1	-4	-44%	-15%[7.66 µM]	-2%	-8%
C=CCNC(=S)NNC(=O)Cn1c(-c2ccccc2)cc(=O)n2ncnc12	-2	1%	33%	4%	-3%
O=C(Nc1ccccc1)O/N=C/c1ccc(F)cc1	1	10µM*	-20%	?	-8%
CC1CCCCN1S(=O)(=O)c1ccc(NC(=O)c2cccs2)cc1 (centres undefined)	-1	30%	2%	-2%	/
CCNC(=S)NCc1ccco1	10	-15%	6%	-3%	/
Cc1nc(SCc2nc3ccccc3[nH]2)c2oc3ccccc3c2n1	-14	14µM*	18%	?	0%
COCCCNC(=S)NNC(=O)c1ccc2c(c1)OCO2	-19	-52%	7%	1%	-6%
C=CCn1c(N)c(C(=O)NCC2CCCO2)c2nc3ccccc3nc21 (centres undefined)	-9	13µM*	-28%	?	/
SMILES	Giardia killer	RORg inh	a7 integrin act	VP16 counter	ERG-DNA inh
COc1cc(NS(=O)(=O)c2ccc(NC(=S)NC(=O)c3cccs3)cc2)nc(OC)n1	61	21%	17%	-7%	-10%
CC1CCCC(NC(=S)NC(=O)c2cncc(Br)c2)C1C (centres undefined)	-5	2.8µM*	-4%	5.6µM*	2%
CN(C)c1ccc(C2CC(c3cccc(NS(C)(=O)=O)c3)=NN2C(=O)c2ccccc2)cc1 (centres undefined)	13	?	-23%	-6%	1%
COc1ccc(/C=N/Nc2nc(C(=O)O)cs2)cc1	-11	3.5µM*	-6%	5µM*	-5%
COc1ccc2nc(-c3ccc(Cl)cc3)cc(C(=O)O)c2c1	-7	6%	14%	-4%	1%
Cc1c(-c2ccc(Cl)cc2)oc(=O)c2c(N)n(-c3ccccc3)nc12	5	7.9µM*	-16%	?	3%
COc1ccc(O)c(/C=N/NC(=O)c2cc(=O)[nH]c3ccccc23)c1	5	-44%	5.6µM*	-7%	3%
CN(C)Cc1c(C(=O)N/N=C/c2ccncc2)nnn1-c1nonc1N	-6	8%	-44%	16%	-2%
O=C(OCc1cc(=O)n2nc(-c3cccs3)sc2n1)c1cccc(F)c1	/	/	/	/	-10%
CCn1c(-c2cc(Br)cc(OC)c2O)nc2cc(S(=O)(=O)N(C)C)ccc21	4	3.5µM*	-34%	7.9µM*	-2%
Cc1ccc2nc(NC(=O)c3ccc4ncsc4c3)sc2c1	5	-39%	-3%	?	5%
Cc1ccc(NC(=O)c2ccc(Nc3c([N+](=O)[O-])cc([N+](=O)[O-])cc3[N+](=O)[O-])cc2)cc1	?	?	-49%	1.3µM*	14%
O=c1n(Cc2cc3c(cc2Cl)OCO3)c(=O)n2n1CC[C@H]1/C(=N\OCc3ccccc3)[C@H]3O[C@@H]3[C@@H](O)[C@@H]12	/	-1%[10 µM]	/	2%[10 µM]	/
O=C(N/N=C/c1ccc(N2CCCCC2)o1)c1ccccc1[N+](=O)[O-]	17	?	-32%	8.9µM*	-8%
COc1ccc(Cc2nnc(SCC(=O)NCC3CCCO3)o2)cc1 (centres undefined)	2	23%	3%	9%	/
O=C1CS/C(=N/N=C2CCCC2)N1	-26	7.9µM*	-11%	?	-9%
N#Cc1c(NC(=O)CSC2=NCCS2)sc2c1CCCC2	-6	?	-27%	22%	-3%
Cc1ccc(-c2nnc(NC3CCCC3)s2)cc1	-7	11µM*	-15%	?	3%
COc1ccc(C2=Nn3c(nnc3-c3cccc(OC)c3OC)SC2)c(OC)c1	/	?	/	18µM*	/
Cc1cc(O)c(C(C)C)cc1C1(c2cc(C(C)C)c(O)cc2C)OC(=O)c2ccccc21	16	?	-19%	13µM*	5%
CCC(CC)C(=O)Nc1cccc(-c2nc3cccnc3s2)c1C	/	/	/	/	-3%
CC(C)(C)C(=O)N1CCC(O)(CS(=O)(=O)Cc2ccccc2Cl)CC1	9	?	19%	5.6µM*	-5%
Cc1ccc(CC(=O)N/N=C/c2ccc(OC(=O)c3ccc([N+](=O)[O-])cc3)cc2)cc1	7	-1%	24%	11%	-3%
S=C1NC[C@H](CC2CCCCC2)N1CCc1cccc2ccccc12	-13	0.25µM*	-19%	0.63µM*	0%
Cc1cn(C2CC3OCC(NC(=O)C4CCCN4C(=O)OC(C)(C)C)C3O2)c(=O)[nH]c1=O (centres undefined)	-12	0%	/	1%	/
O=c1c2ccccc2[nH]c(=S)n1CCCN1CCN(C2CCCCC2)CC1	-5	24%[0.365 µM]	-15%	/	-8%

Bioassay records as filed in PubChem BioAssay.
